Tau fibril ThT – inhibitors of human tau fibril formation, thioflavin T binding | recombinant tau K18 P301L, heparin-induced fibrillization, ThT fluorescence | Potency, µM (highest dose often 57.4 µM), without a hit: at the highest dose activity, negative = inhibition, usual class: inhibitors | hit rate 2.1% among 270,000 | AID 1460; further: potency means the concentration at half of the fitted maximal effect; nearly all actives have a fitted effect of over 55% in size
Target sequence (P10636 561-689 P618L limits assumed): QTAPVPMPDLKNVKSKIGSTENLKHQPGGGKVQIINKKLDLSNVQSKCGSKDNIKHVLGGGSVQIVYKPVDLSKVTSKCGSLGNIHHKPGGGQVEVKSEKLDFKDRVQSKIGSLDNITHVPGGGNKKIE
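Recombinant human tau K18 fragment […] carrying P301L, 15 uM unlabeled plus 0.24 uM Alexa 594-labeled, was fibrillized with 20 uM heparin in 100 mM sodium acetate pH 7 for 6 hr at 37 C; 30 uM ThT fluorescence read after 1 hr.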
Tau fluor cs – counter-screen for tau fibril formation inhibitors. tau K18 P301L Alexa594 fluorescence, heparin fibrillization. Potency, µM (doses to about 57.7 µM), inactives show at the top dose activity change, negative = decrease. AID 1463. hit rate 0.93% among 280,000; further: potency means the concentration at half of the fitted maximal effect; nearly all actives have a fitted effect of over 55% in size
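Human tau K18 P301L (15 uM unlabeled, 0.24 uM Alexa 594-labeled) in 100 mM sodium acetate pH 7 with 20 uM heparin, 6 hr at 37 C. ThT 30 uM added, 1 hr ambient; Alexa 594 FP and total fluorescence read at 555/632 nm.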
Coupling enz – coupling enzyme interference in Giardia aldolase counter-screen; activity change, negative = inhibition, % at 58.2 µM, hits read low; hit rate 0.67% among 290,000; AID 2472; coupling enzyme system counterscreen, AmpLite Red fluorescence; in the data active means activity change below about -30%
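Final compound at 57.5 uM, incubated 10 min at RT with coupling enzyme reagent (glyceraldehyde-3-phosphate), then 20 min with substrate and AmpLite Red detection. Fluorescence read at 525/598 nm; tests interference with the coupling assay, not aldolase inhibition.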
Sfp inh – Sfp phosphopantetheinyl transferase inhibition | Potency, µM, inactives show largest response in the series, negative = inhibition, actives largely listed as inhibitors | Q9F4F7 | hit rate 3.5% among 310,000 | Biochemical Sfp PPTase activity, qHTS;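 further: the enzyme is Sfp with the accession as filed and its product quenches rhodamine fluorescence; potency means the concentration at half of the fitted maximal effect; 0% = enzyme reaction without inhibitor and -100% = no enzyme wells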
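Fluorescence-quenching assay with 15 nM Sfp, 5 uM rhodamine-CoA and 12.5 uM BHQ-2-labelled ybbR peptide in pH 7.6 Hepes/MgCl2 buffer. Enzyme was pre-incubated with compound for 15 min at room temperature. Rate was taken from the 30-min fluorescence change (525/598 nm).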
Tau FP inhib – inhibitors of human tau fibril formation; P10636; K18 P301L tau heparin fibrillization, Alexa594 FP, 6 h; Potency, µM (top dose mostly 57.7 µM), for the others: top-dose activity, negative = inhibition, actives largely listed as inhibitors; hit rate 0.39% among 280,000; AID 1468; further: potency means the concentration at half of the fitted maximal effect; nearly all actives have a fitted effect of over 55% in size
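Heparin (20 uM) drove fibril formation of recombinant tau K18 P301L, 15 uM unlabeled with 0.24 uM Alexa 594 label, for 6 hr at 37 C in 100 mM sodium acetate pH 7. Fluorescence polarization (555/632 nm) read 1 hr after 30 uM ThT.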
The depositor's hits bear a star; ? = inconclusive; nt = no result given; [ ] = remark or other dose. The list is not random: actives were taken first. Their share in the collection is about 5.2%. Unless noted, the call rests on the fitted dose curve; in most records, active means well fitted curve in the direction sought with a large enough effect; inconclusive means small, poorly fitted or top-dose-only effect, or another doubt; inactive means no such curve, though single readings can be large; an effect the other way counts as inactive or inconclusive. Unless noted, on the % scale 0 is the no-effect control and ±100 the full control effect.

SMILES	Tau fibril ThT	Tau fluor cs	Coupling enz	Sfp inh	Tau FP inhib
Cc1cccc(N/N=C(\C=N\N)C(=O)c2ccc(Br)cc2)c1	14.1µM*	11.2µM*[quencher]	-0.3	21.3%	?
CC(=O)Oc1cc2oc(=O)c3c(c2cc1Cl)CCC3	14.1µM*	?	-4.5	-8.4%	17.8µM*
COc1ccc(C(=O)Nc2nnc(S(=O)(=O)N3CCCCCC3)s2)cc1OC	?	-25.3%	4.3	9.6%	-5.9%
Cc1ccc(C)c(NC(=O)c2cnn(-c3cccc(F)c3)c2C2CCN(C(=O)OC(C)(C)C)CC2)c1	-15.2%	-17.0%	nt	nt	2.2%
O=C(CSc1nnc2c(n1)[nH]c1ccccc12)Nc1ccc2c(c1)OCO2	?	?	0.5	44.7µM*	-0.6%
COc1ccc(Oc2ncc3nc(-c4cccc(C#N)c4)c(=O)n(CCC#N)c3n2)cc1	nt	nt	1.4	7.2%	nt
Cc1ccccc1NC(=O)CSc1nc2c(c(-c3ccco3)c1C#N)CCCC2	10.1%	6.3%	0.8	13.6%	0.8%
O=C(NC1CCCC1)c1ccc2c(=O)n(Cc3ccccc3)c(SCc3cccc(F)c3)nc2c1	-6.5%	-13.7%	nt	nt	-10.1%
CCOc1ccc(S(=O)(=O)NCc2cccn2Cc2cccc(C)c2)cc1	5.7%	-3.3%	nt	nt	5.4%
OC(CNCCc1ccc(C(F)(F)F)cc1)COC(c1ccccc1)c1ccccc1 (stereo not drawn)	nt	nt	0.6	56.2µM*	nt
Nc1c(-c2nc(-c3ccncc3)no2)nnn1CC(=O)Nc1ccccc1	3.6%	-2.7%	nt	nt	-1.9%
Cc1sc(N)nc1-c1ccccc1	-8.0%	-5.1%	2.0	-3.0%	0.4%
CC1NC(C(=O)O)Cc2c1[nH]c1ccccc21 (stereo not drawn)	-0.2%	-8.0%	nt	-4.2%	-1.6%
Cc1ccc(C)c(Cc2c(C)nc3c(C(=O)N4CCOCC4)cnn3c2C)c1	1.7%	0.9%	1.6	89.1µM*	7.9%
N#Cc1c(SCC(N)=O)nc2c(c1-c1ccncc1)CCCC2	1.2%	2.5%	1.0	-40.6%	-0.3%
COc1cccc(NC(=O)Nc2ccc3nc(N4CCN(C)CC4)cc(C)c3c2)c1	?	14.1µM*[quencher]	nt	nt	?
O=C(CSc1nnc(SCc2ccccc2)s1)N/N=C/C=C\c1ccco1	?	-19.6%	1.3	11.2µM*	-14.6%
O=C1NC(=Nc2ccccc2)S/C1=C\C=C\c1ccco1	3.5%	-0.3%	3.3	13.6%	1.0%
CCOc1ccc(-c2nn(CC(=O)NC3CCCCC3)c3c2cnc2ccc(C)cc23)cc1	9.3%	12.3%	nt	nt	2.3%
Cc1ccc(-c2csc(=S)n2CC(=O)OCC(=O)NC(C)C(C)C)cc1 (stereo not drawn)	-13.4%	-10.4%	-0.8	3.8%	0.3%
COc1ccccc1N1CCN(/N=C/c2cc([N+](=O)[O-])ccc2Cl)CC1	-13.0%	-28.9%	1.5	11.2%	12.2%
Cc1ccc(C(=O)Nc2nnc(S(=O)(=O)N3CCc4ccccc43)s2)cc1	?	-8.3%	nt	nt	-2.5%
COC(=O)c1ccc(NC(=S)N2CCN(C(=O)c3ccco3)CC2)cc1	nt	nt	nt	44.7µM*	nt
COc1ccccc1OCC(=O)Nc1oc(-c2ccccc2)c(-c2ccccc2)c1C#N	-8.5%	-29.4%	9.3	19.0%	3.4%
CC(=O)Oc1oc(-c2ccccc2)nc1/C=N/c1ccccn1	8.6%	10.6%	-1.0	?	3.4%
SMILES	Tau fibril ThT	Tau fluor cs	Coupling enz	Sfp inh	Tau FP inhib
O=C(Cn1cc(S(=O)(=O)Cc2ccc(F)cc2)c2ccccc21)NCc1ccccc1	4.4%	-19.2%	nt	nt	-9.4%
Cc1ccc(/C=N/c2sc3c(c2C#N)CCC3)s1	2µM*	-25.2%	-2.3	-7.0%	-4.5%
CCn1c2ccccc2c2nc3cc(S(=O)(=O)N4CCOCC4)ccc3nc21	25.1µM*	-27.0%	-0.2	6.31µM*	31.6µM*
O=C1CCCC2=C1C(c1ccc(O)c(O)c1)c1c(ccc3ncccc13)N2 (stereo not drawn)	?	?	-72.3*	7.94µM*	-16.7%
N=C1/C(=C\c2coc3ccc(O)cc3c2=O)C(=O)N=C2SC=CN12	12.6µM*	?	-0.3	?	-14.0%
CCOC(=O)C1=C(C)NC(C)=C(C(=O)OC)[C@@H]1c1cccc(Cl)c1Cl	nt	nt	3.4	12.9%	nt
COc1cccc(-n2c(CN3CCN(c4ccccn4)CC3)nc3ccc([N+](=O)[O-])cc3c2=O)c1	?	-21.7%	-1.0	14.1µM*	0.0%
COc1ccccc1NC(=O)/C=C\c1ccco1	nt	nt	-0.5	56.2µM*	nt
COC(=O)[C@H](CC(C)C)NC(=O)c1cc2c(cn1)[nH]c1ccccc12	nt	nt	6.0	44.7µM*	nt
CCCS(=O)(=O)N1CCCC(C(=O)NCCOC)C1 (stereo not drawn)	7.8%	-0.6%	nt	nt	-6.7%
CCCN(c1ccccc1F)S(=O)(=O)c1cc(-c2cc(C)no2)ccc1C	-9.4%	-28.8%	nt	nt	-8.9%
CCOC(=O)c1ccc2ncc(C(=O)OCC)c(Nc3ccc(N4CCOCC4)cc3)c2c1	?	-26.3%	-0.8	50.1µM*	2.2%
O=C(Nc1ccc(Cl)cc1)/C(=C/c1cccc(O)c1)c1nc2ccccc2s1	20µM*	?	1.5	9.3%	?
CC1C(=O)NN=C1C(=O)N/N=C\c1ccc(O)cc1O (stereo not drawn)	?	-11.7%	4.8	25.9%	5.3%
S=C(NCCc1ccccc1)Nc1cccc2cnccc12	?	-12.6%	-36.3*	50.1µM*	-10.7%
Oc1ccc2ccccc2c1C=Nc1ccccc1-c1nc2ccccc2[nH]1	28.2µM*	?	-32.1*	4.4%	-4.4%
Cc1ccc(CN(Cc2ccco2)C(=S)NCC(=O)NCc2cccnc2)cc1	-17.6%	-16.7%	-5.5	22.4µM*	-0.7%
CCN1CCN(CCOc2cccc(Cl)c2Cl)CC1	-6.5%	-13.6%	-0.3	50.1µM*	-2.3%
Cn1cnnc1Sc1ccc(C(=O)OCC(=O)Nc2ccccc2)cc1[N+](=O)[O-]	-11.8%	-14.6%	0.3	2.4%	5.1%
CCc1ccc(NC(=O)C2CCN(S(=O)(=O)c3ccc4[nH]c5c(c4c3)CCCCC5)CC2)cc1	8.6%	?	nt	nt	3.1%
Clc1ccc(CSc2nc(NCCc3ccccc3)c3ccccc3n2)cc1	-9.8%	-11.3%	nt	nt	-3.0%
COc1ccc(-c2cn3nc(N4CCC(C(=O)Nc5cc(Cl)ccc5C)CC4)sc3n2)cc1	10.5%	2.5%	nt	nt	1.2%
COc1ccccc1CNC(=S)Nc1ccc2nc(N3CCN(C)CC3)cc(C)c2c1	?	20µM*[quencher]	-5.7	56.2µM*	?
O=[N+]([O-])c1ccccc1CN1CCN(Cc2ccccn2)CC1	-7.1%	-5.0%	1.7	50.1µM*	7.6%
COc1ccc(NC(=S)NNC(=O)COc2ccc(Cl)cc2Cl)cc1	6.1%	4.2%	1.1	-9.9%	-4.4%
COc1ccc(OC)c(N(CC(=O)NCc2ccccc2)S(=O)(=O)c2ccc(OC)c(OC)c2)c1	nt	nt	nt	50.1µM*	nt
Oc1ccc(O)c2c1C1c3ccccc3C2c2ccccc21	nt	nt	0.1	50.1µM*	nt
CCOc1cc(C(=S)N2CCCC2)ccc1OC	nt	nt	-1.9	8.9%	nt
O=C(O)c1ccc(S(=O)(=O)N[C@H](Cc2c[nH]c3ccccc23)C(=O)O)cc1	nt	nt	-0.2	-8.5%	nt

From PubChem BioAssay
